From PubChem BioAssay AID604 (The Scripps Research Institute Molecular Screening Center, 2007) come the findings set out here.

Molecules are shown by their SMILES. In all, about 60,000 compounds went through this assay and about 210 (0.35%) were called active. The sample as a whole holds a higher share of actives than the screen did. A number with no mark means an inactive call.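 Rule for the calls: active = inhibition above the screen-wide mean inhibition plus 3 SD (cut at about 18% in these data); inactive = the rest.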

The target in the experiment is Rho-associated protein kinase 2 (Homo sapiens) (UniProt O75116). The experiment in a line: ROCK2 enzymatic activity blockers – biochemical, high-throughput, luminescence, primary screen (AID 604).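 Note: plate controls were DMSO wells for no effect and Y-27632 control wells after no-enzyme background subtraction for full effect.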 The note with it: purified ROCK2, Kinase-Glo ATP depletion luminescence; at 6 µM; stronger effect = higher value.
Rho-associated protein kinase 2 (Homo sapiens), sequence (O75116 whole entry, looked up): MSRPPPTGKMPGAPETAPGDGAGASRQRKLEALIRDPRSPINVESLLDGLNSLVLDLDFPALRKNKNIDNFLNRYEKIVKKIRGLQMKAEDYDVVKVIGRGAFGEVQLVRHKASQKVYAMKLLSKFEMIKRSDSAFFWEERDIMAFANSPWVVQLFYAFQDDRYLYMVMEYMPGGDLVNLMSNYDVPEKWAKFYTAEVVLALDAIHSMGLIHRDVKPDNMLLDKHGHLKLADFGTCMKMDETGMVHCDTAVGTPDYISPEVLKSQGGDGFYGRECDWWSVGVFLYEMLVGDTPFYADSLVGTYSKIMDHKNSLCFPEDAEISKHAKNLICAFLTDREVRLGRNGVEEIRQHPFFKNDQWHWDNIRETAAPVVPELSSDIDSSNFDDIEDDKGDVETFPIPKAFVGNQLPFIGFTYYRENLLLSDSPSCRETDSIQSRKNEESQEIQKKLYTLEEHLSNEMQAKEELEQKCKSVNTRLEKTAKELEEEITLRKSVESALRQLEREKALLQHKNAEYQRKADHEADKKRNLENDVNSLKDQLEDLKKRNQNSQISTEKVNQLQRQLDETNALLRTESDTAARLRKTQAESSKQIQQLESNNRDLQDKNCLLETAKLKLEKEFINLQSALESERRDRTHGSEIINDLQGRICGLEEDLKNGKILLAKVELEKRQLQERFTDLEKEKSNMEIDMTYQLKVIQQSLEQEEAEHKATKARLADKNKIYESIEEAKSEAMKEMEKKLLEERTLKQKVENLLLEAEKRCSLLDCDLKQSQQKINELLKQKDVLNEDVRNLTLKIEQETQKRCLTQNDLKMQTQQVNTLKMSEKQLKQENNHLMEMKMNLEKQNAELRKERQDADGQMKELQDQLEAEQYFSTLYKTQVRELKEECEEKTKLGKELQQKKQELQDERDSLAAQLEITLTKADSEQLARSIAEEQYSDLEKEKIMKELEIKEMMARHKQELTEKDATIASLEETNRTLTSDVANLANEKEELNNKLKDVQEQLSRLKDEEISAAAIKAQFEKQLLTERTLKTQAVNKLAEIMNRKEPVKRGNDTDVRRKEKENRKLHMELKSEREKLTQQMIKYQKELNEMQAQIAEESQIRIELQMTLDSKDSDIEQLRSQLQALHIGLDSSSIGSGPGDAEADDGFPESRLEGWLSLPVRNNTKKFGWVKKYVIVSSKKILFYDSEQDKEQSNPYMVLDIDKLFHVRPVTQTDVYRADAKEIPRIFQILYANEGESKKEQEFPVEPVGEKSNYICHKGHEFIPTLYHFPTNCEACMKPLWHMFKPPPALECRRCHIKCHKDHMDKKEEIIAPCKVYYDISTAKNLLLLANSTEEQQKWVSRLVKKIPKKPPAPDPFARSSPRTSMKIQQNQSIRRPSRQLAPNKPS
On to `CCOc1ccc(CCNC(=O)C(CC)n2nc(C)n3c(cc4sccc43)c2=O)cc1OCC` (stereo unspecified), for which the inhibition – broadly, the relative decrease from the control value, in per cent – is -3.8%.

For `CSc1ccc(S(=O)(=O)NCc2ccc(Cl)cc2)cc1`, the inhibition was 5.4%. For `O=C1c2oc3ccccc3c(=O)c2C(c2cccc(O)c2)N1c1ccccn1` (stereo unspecified) the value was 1%; for `N#CCCn1cnc2ccccc21`, 0.3%. For `Cc1cc(Nc2ccccc2)n(CCC#N)n1` the value was 4.6%; for `O=C1CCCC2=C1C(c1cccs1)n1nc(SCc3ccccc3)nc1N2` (stereo unspecified), 2%; for `CCCCCC(=O)Nc1ccc2oc(-c3ccncc3)nc2c1`, 22.3% (active). As to `CCNS(=O)(=O)c1ccc(NC(=O)Nc2cccc(OC)c2)cc1`, the inhibition was 2.5%. Consider `COCCN1C(=O)c2oc3c(C)cc(C)cc3c(=O)c2C1c1cccc(O)c1` (stereo unspecified), for which the inhibition was -3%.

Regarding `COc1cc(=O)[nH]c(=O)n1C(=O)Cc1ccccc1`, the inhibition was -0.6%. For the compound `O=C(CSc1nnc(-c2ccco2)n1Cc1ccccc1)NC(=O)NCc1ccco1`, the inhibition was 5.5%. For `O=C(c1cc(-c2ccccc2O)on1)N1CCCC1` the value was -1.5%; for `O=C(O)CCSc1nnc(-c2ccccc2)n1-c1ccccc1`, 2.5%. With `CCN(CC)CCN1C(=O)C(=O)/C(=C(/O)c2ccc(OC)c(OC)c2)C1c1ccccn1` (stereo unspecified) the figure was 1.6%; with `CCCOC(=O)c1cc2ccccc2oc1=O`, 0.3%. For `NC(=O)C1CCN(C2OC(=O)c3ccccc32)CC1` (stereo unspecified), the inhibition was 7.4%. With `COc1cc2c(cc1OC)C(c1ccncc1)CC(=O)N2` (stereo unspecified) the figure was 9.6%; with `O=C(OCC(=O)N1CCCC1)c1ccco1`, 3.5%; with `COc1cc(NS(=O)(=O)c2ccccc2)ccc1-n1nc(C)cc1C`, 10.8%. For `Cc1ccc(S(=O)(=O)c2nc(NCCCn3ccnc3)sc2Cl)cc1` the value was 1.7%. With `CCSc1nc(=S)n(CC)c(C)c1C(C)=O` the figure was 0.9%; with `CCn1c(CSc2ncccn2)nnc1SCC(=O)N1c2ccccc2CC1C` (stereo unspecified), 1.2%; with `COc1ccccc1CNC(=O)Cn1cc2c(n1)CCCC2`, 2.7%. Turning to `OCCNCCCCOc1ccccc1F`, the inhibition was 5.9%. With `Cc1ccc(C(=O)NCC2CCCO2)o1` (stereo unspecified) the figure was 4.3%; with `Cc1oc(CC(C)C)c(CN2CCCC2)c1C(=O)O`, 0.9%.
